Dicer inh = human Dicer pre-microRNA cleavage inhibition; Q9UPY3; cat-ELCCA pre-miR-21 Dicer processing, chemiluminescence; stronger effect = higher value; z-score at 25 µM; 47,000 compounds, 6% hits; in the data active means z-score above about 3, passing the limit was not always enough;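 further: plate controls were vehicle for no effect and no enzyme for full effect; higher signal means more uncleaved substrate so more Dicer inhibition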
Target sequence (Q9UPY3 whole entry, looked up): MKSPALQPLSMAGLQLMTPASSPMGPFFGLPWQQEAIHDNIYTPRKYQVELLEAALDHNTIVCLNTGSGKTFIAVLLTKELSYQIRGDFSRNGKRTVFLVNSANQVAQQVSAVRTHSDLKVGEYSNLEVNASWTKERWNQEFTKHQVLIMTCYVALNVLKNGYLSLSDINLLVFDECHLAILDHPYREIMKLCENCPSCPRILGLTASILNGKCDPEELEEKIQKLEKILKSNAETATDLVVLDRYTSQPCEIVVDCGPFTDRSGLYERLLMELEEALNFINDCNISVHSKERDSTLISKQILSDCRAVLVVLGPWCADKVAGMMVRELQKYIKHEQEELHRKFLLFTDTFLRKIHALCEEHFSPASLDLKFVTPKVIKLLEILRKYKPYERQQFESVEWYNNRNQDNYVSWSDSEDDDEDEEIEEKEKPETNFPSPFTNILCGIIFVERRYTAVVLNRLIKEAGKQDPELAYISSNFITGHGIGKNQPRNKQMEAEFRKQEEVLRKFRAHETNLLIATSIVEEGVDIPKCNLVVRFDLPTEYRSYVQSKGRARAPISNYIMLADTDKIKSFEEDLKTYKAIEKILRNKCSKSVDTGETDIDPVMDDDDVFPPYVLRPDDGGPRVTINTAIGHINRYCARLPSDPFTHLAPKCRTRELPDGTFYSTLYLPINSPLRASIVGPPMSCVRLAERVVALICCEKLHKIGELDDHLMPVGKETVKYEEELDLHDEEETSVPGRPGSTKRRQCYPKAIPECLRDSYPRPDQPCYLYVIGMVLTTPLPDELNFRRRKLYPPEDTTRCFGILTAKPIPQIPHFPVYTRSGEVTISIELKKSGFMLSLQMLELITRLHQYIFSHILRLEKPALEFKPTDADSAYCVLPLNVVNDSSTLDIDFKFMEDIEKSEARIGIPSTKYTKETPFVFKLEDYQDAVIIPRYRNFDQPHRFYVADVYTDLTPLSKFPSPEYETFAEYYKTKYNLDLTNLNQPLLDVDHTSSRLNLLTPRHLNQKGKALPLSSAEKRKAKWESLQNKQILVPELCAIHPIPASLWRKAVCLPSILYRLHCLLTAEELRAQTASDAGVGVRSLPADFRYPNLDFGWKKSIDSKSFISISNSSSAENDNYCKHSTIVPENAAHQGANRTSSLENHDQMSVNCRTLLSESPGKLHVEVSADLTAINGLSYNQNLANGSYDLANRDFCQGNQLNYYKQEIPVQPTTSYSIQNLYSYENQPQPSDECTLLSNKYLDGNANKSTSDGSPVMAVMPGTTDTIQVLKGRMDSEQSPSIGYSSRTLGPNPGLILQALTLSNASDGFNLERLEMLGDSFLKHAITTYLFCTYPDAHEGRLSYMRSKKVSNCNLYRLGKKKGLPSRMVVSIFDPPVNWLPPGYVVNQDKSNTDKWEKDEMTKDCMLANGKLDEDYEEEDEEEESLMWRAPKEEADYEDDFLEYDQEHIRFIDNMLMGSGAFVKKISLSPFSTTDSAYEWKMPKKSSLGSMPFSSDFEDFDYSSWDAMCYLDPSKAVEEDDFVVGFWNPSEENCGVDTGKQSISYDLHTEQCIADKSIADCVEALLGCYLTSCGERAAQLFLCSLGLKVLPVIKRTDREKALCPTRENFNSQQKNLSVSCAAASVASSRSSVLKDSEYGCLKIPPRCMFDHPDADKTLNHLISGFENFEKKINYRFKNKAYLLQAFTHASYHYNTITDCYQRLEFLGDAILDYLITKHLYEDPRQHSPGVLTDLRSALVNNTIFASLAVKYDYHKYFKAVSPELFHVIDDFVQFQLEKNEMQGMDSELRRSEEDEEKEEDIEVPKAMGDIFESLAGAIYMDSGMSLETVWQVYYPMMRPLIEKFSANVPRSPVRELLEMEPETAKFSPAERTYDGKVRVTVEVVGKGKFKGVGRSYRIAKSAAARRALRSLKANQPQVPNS
* hit, by the source's call. Only a selection was taken, and hits are over-represented in it overall.

Results for O=C1CCCCC1C1(O)C(=O)Nc2ccc(Br)cc21 (stereo unspecified) ?
Dicer inh: -2.1

How did O=C(O)CCS(=O)(=O)c1ccccc1 do in these assays?
Dicer inh: -2.1

Results for COc1ccc(C2C(C#N)=C(N)Oc3cc(O)ccc32)cc1Br (stereo unspecified) ?
Dicer inh: 0.46

How did COc1ccc(N=C2C(=O)Nc3ccc(Br)cc32)cc1 do in these assays?
Dicer inh: -3.6

Results for Cc1ccc(C(=O)COC(=O)c2cc(Cl)ccc2O)cc1C ?
Dicer inh: 4*

Results for CC1=C(C(=O)OCc2ccccc2)C(c2cccc(Cl)c2)C2=C(CCCC2=O)N1 (stereo unspecified) ?
Dicer inh: 0.29

How did CC(C)OC(=O)c1cnn2c(C(F)(F)F)cc(-c3ccc(F)cc3)nc12 do in these assays?
Dicer inh: 4.7*

What do the screens show for `Fc1ccc(-c2nc3c4c5c(sc4ncn3n2)CCCC5)cc1`?
Dicer inh: 4*

Results for O=C1CCC(=O)N1CNc1ccccc1C(F)(F)F ?
Dicer inh: -0.13

What do the screens show for `CC(=O)/C(C=Nc1cc(C)on1)=C(\C)O`?
Dicer inh: -1

How did COCCCn1c(SCC(=O)NNC(=O)C(Cl)Cl)nnc1-c1ccc(C(C)(C)C)cc1 do in these assays?
Dicer inh: -2.2

Results for Cc1cc(C)c(SCC(=O)N2CCN(c3ncc(C(F)(F)F)cc3Cl)CC2)c(C)c1 ?
Dicer inh: -1.7

How did CN1CC(=O)N/C1=N\C(=O)Nc1cccc(Cl)c1 do in these assays?
Dicer inh: -1.5

Results for C=C(C)c1cccc(C(C)(C)NC(=O)NCCc2ccccc2)c1 ?
Dicer inh: 1.2

How did COc1cc(OC)cc(N2C(=O)C3CC=C(C)CC3C2=O)c1 (stereo unspecified) do in these assays?
Dicer inh: -2.2

What do the screens show for `Cc1ccc(CNc2ncc(-c3ccc(F)cc3)n2C)cc1`?
Dicer inh: 2.2

Results for O=C1NC(c2cccc(Br)c2)Nc2ccccc21 (stereo unspecified) ?
Dicer inh: 2.1

Results for Cc1c(NC(=O)/C=N/O)c(=O)n(-c2ccccc2)n1C ?
Dicer inh: 0.61

How did c1ccc2oc(CCCc3nc4ccccc4o3)nc2c1 do in these assays?
Dicer inh: 5.5*

What do the screens show for `Cc1ccc(C2OC3(C(=O)c4ccccc4C3=O)C3C(=O)N(c4cccc(Cl)c4)C(=O)C23)cc1` (stereo unspecified)?
Dicer inh: -0.17

How did Clc1ccc(CSc2nnc3c(n2)OC=Nc2ccccc2-3)cc1 do in these assays?
Dicer inh: 2.2

What do the screens show for `CC(=O)C(C)(C)OC(=O)NCCc1ccccn1`?
Dicer inh: -0.94

How did CCOC(=O)c1ccc(N)cc1 do in these assays?
Dicer inh: 0.55

How did Cc1cc(C)nc(Nc2nc(-c3ccc(O)c(O)c3)cs2)n1 do in these assays?
Dicer inh: 8.6*

What do the screens show for `COc1ccc2c(c1)C(C)CC(C)(C)N2C(=O)CSc1ncccn1` (stereo unspecified)?
Dicer inh: 4.2*

Results for Cc1ccc2cc3c(nc2c1)N(c1ccccc1)CC3 ?
Dicer inh: -2.5

How did COc1c(C[C@H](NC(C)=O)C(=O)O)cccc1OCC1CCCC1 do in these assays?
Dicer inh: 0.04

What do the screens show for `CCOC(=O)c1cc2c(Cl)cc(Cl)cc2n1C(=O)OC(C)(C)C`?
Dicer inh: -2.3

Results for COc1ccccc1C1CC(=O)C2=C(C1)NC(C)=C(C(=O)OC(C)C)C2c1cccc(OC)c1OC (stereo unspecified) ?
Dicer inh: -1.8

Results for OCC(CO)(CO)NC(=S)Nc1ccc(I)cc1 ?
Dicer inh: 0.98

How did CC1(C)CC(=O)c2ccc(OCc3ccccc3F)cc2O1 do in these assays?
Dicer inh: -1.2

Results for Cn1nnnc1SCCNCc1cc(Br)ccc1OCc1ccccc1 ?
Dicer inh: 0.99

Results for CC(C)c1ccc(-n2nnc3ccccc3c2=O)cc1 ?
Dicer inh: -0.09

What do the screens show for `CN1CCN(C(=O)c2cc3n(n2)C(C(F)(F)F)CC(c2ccccc2)N3)CC1` (stereo unspecified)?
Dicer inh: 3.2*

What do the screens show for `CCOCCOC(=O)C1=C(C)NC2=C(C(=O)CCC2)C1c1ccccc1OC(C)C` (stereo unspecified)?
Dicer inh: -0.59

Results for CC(C)Cn1c(NCCN(C)C)nc2c1c(=O)[nH]c(=O)n2C ?
Dicer inh: 4.3*

What do the screens show for `COc1ccc(C2CC(=O)c3cnc(NC4OC(=O)c5ccccc54)nc3C2)cc1OC` (stereo unspecified)?
Dicer inh: -1.3

Results for Cc1cc(/C(N)=N/OC(=O)c2ccc(OC(F)(F)F)cc2)c(-c2ccccc2)o1 ?
Dicer inh: -0.21
